Test systems include RPMI-8226 leukemia; OVCAR-8 ovarian; OVCAR-5 ovarian; OVCAR-4 ovarian; SK-OV-3 ovarian; IGROV1 ovarian; OVCAR-3 ovarian; HS 578T breast; NCI/ADR-RES ovarian; T-47D breast; BT-549 breast; MDA-MB-435 melanoma; SW-620 colon; MCF7 breast; HCT-116 colon; HCC-2998 colon; KM12 colon.
What all share (assay): NCI-60 one-dose screen, 48 h (100 = growth as untreated, 0 = no growth, -100 = all killed)
Conditions in all cases: 10 µM unless noted

This is part of a sample that, as a whole, favours compounds with a hit. Of some 83,000 tested, about 20% had one in any assay.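 In brief: 96-well plates, 48 h treatment, single concentration, percent growth endpoint.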 Values without a mark were called inactive. Active and inactive are the calls of the source. How the source made its calls: active means growth percent below 10; inactive means the rest.

Take `O=C1/C(=N/O)CCc2ccccc21`: the growth in the experiment on RPMI-8226 leukemia is 72.9%; in the experiment with OVCAR-8 ovarian, 95.6%; in the experiment with OVCAR-5 ovarian it was 108%; in the experiment with OVCAR-4 ovarian it was 85.7%; with SK-OV-3 ovarian it was 100%; in the experiment with IGROV1 ovarian, 69.5%. In addition, the growth in the experiment with OVCAR-3 ovarian was -6.51% (active); in the experiment with HS 578T breast it was 95%; with NCI/ADR-RES ovarian it was 102%; in the experiment with T-47D breast, 100%; in the experiment with BT-549 breast, 102%; in the experiment with MDA-MB-435 melanoma, 95.6%. The growth with SW-620 colon was 95%; in the experiment with MCF7 breast, 96.3%; with HCT-116 colon, 83.6%; in the experiment on HCC-2998 colon, 103%; in the experiment on KM12 colon, 89.3%.

With `O=[N+]([O-])c1ccc(N/N=C\c2ccccc2[N+](=O)[O-])nc1`, the growth with RPMI-8226 leukemia is 102%; in the experiment on OVCAR-8 ovarian, 107%; in the experiment on OVCAR-5 ovarian, 124%; in the experiment on OVCAR-4 ovarian, 120%; with SK-OV-3 ovarian, 121%; in the experiment on IGROV1 ovarian it was 106%. For the same compound, the growth in the experiment on OVCAR-3 ovarian was 109%; in the experiment with HS 578T breast, 97.7%; in the experiment on NCI/ADR-RES ovarian, 108%; in the experiment on T-47D breast, 107%; in the experiment with BT-549 breast it was 101%; in the experiment with MDA-MB-435 melanoma it was 107%. Further, the growth in the experiment with SW-620 colon is 107%; with MCF7 breast, 88.8%; with HCT-116 colon, 102%; in the experiment on HCC-2998 colon it was 107%; in the experiment with KM12 colon it was 104%.

Consider `O=C(/C=C/c1cccnc1)NCCCCC1CCCN(C(=O)c2ccccc2)C1` (stereo not drawn), for which the growth with RPMI-8226 leukemia is 36.9%; with OVCAR-8 ovarian, 22%; with OVCAR-5 ovarian it was 96.1%; in the experiment on OVCAR-4 ovarian it was 89.2%; in the experiment with SK-OV-3 ovarian, 91.6%; in the experiment on IGROV1 ovarian, 33.8%. Also, the growth was 74.7% in the experiment with OVCAR-3 ovarian; 52.2% with HS 578T breast; 32.1% with NCI/ADR-RES ovarian; 47.3% in the experiment with T-47D breast; 73.7% with BT-549 breast; 7.35% (active) in the experiment with MDA-MB-435 melanoma. In addition, the growth was 25.5% in the experiment with SW-620 colon; 54.4% with MCF7 breast; 7.85% (active) in the experiment with HCT-116 colon; 46.6% in the experiment on HCC-2998 colon; 43.9% with KM12 colon.

In the case of `O=C(Nc1ccc(C2=NCCCN2)cc1)Nc1ccc(C2=NCCCN2)cc1`, the growth in the experiment with RPMI-8226 leukemia was 53.2%; in the experiment with OVCAR-8 ovarian, 89%; in the experiment on OVCAR-5 ovarian, 101%; in the experiment with OVCAR-4 ovarian, 64%; with SK-OV-3 ovarian, 110%; in the experiment on IGROV1 ovarian, 110%. For the same compound, the growth with OVCAR-3 ovarian was 99.4%; with HS 578T breast, 79.5%; in the experiment with NCI/ADR-RES ovarian it was 94.4%; in the experiment on T-47D breast, 73.6%; in the experiment with BT-549 breast, 100%; with MDA-MB-435 melanoma, 95.3%. Moreover, the growth is 99.4% with SW-620 colon; 94% in the experiment with MCF7 breast; 67.4% in the experiment on HCT-116 colon; 117% in the experiment with HCC-2998 colon; 100% in the experiment with KM12 colon.

As to `CCC(=O)Nc1ccccc1C#C/C=C\C#Cc1ccccc1C(F)(F)F`, the growth was 100% in the experiment on RPMI-8226 leukemia; 106% with OVCAR-8 ovarian; 53.8% in the experiment on OVCAR-5 ovarian; 85.8% in the experiment on OVCAR-4 ovarian; 52.3% in the experiment on SK-OV-3 ovarian; -21.8% (active) in the experiment on IGROV1 ovarian. Further, the growth is 70.2% in the experiment on OVCAR-3 ovarian; 17.1% in the experiment with HS 578T breast; 27.2% in the experiment on NCI/ADR-RES ovarian; 65.4% in the experiment on T-47D breast; 39.9% with BT-549 breast; 0.785% (active) in the experiment with MDA-MB-435 melanoma. Further, the growth with SW-620 colon was 29.7%; in the experiment with MCF7 breast it was 33.2%; in the experiment with HCT-116 colon, 41%; in the experiment with HCC-2998 colon, 70.6%; in the experiment with KM12 colon it was 41.5%.

For `O=C(O)c1ccc(NC(=O)c2ccc(Nc3ccnc(C(F)(F)F)c3)cc2)cc1`, the growth was 98.3% in the experiment on RPMI-8226 leukemia; 102% in the experiment with OVCAR-8 ovarian; 107% with OVCAR-5 ovarian; 103% in the experiment with OVCAR-4 ovarian; 98.9% with SK-OV-3 ovarian; 105% in the experiment with IGROV1 ovarian. Besides, the growth is 104% with OVCAR-3 ovarian; 96.8% in the experiment with HS 578T breast; 102% in the experiment on NCI/ADR-RES ovarian; 93.8% in the experiment with T-47D breast; 109% with BT-549 breast; 104% with MDA-MB-435 melanoma. Moreover, the growth is 105% in the experiment on SW-620 colon; 100% in the experiment on MCF7 breast; 104% with HCT-116 colon; 103% with HCC-2998 colon; 93.2% with KM12 colon.

For `CCC(C)CC(CC)NCCN1CCN(C(CC)CC(C)CC)C1=S` (stereo not drawn), the growth with RPMI-8226 leukemia was -46.2% (active); in the experiment with OVCAR-8 ovarian it was 62.7%; in the experiment on OVCAR-5 ovarian, 37.2%; in the experiment with OVCAR-4 ovarian, 37.8%; with SK-OV-3 ovarian it was 56.2%; in the experiment on IGROV1 ovarian it was 52.7%. For the same compound, the growth in the experiment on OVCAR-3 ovarian was 39.5%; in the experiment on HS 578T breast, 67.2%; in the experiment on NCI/ADR-RES ovarian it was 56.4%; with T-47D breast, -9.85% (active); with BT-549 breast, 78.6%; with MDA-MB-435 melanoma, 26.8%. For the same compound, the growth with SW-620 colon is 29.1%; in the experiment on MCF7 breast, -60.9% (active); in the experiment with HCT-116 colon, 16.4%; in the experiment with HCC-2998 colon, -45.6% (active); with KM12 colon, 24.4%.

For `Cc1cc(NC(=O)c2ccc(N)cc2)ccc1N=Nc1ccc2c(O)c(N=Nc3ccc(Cl)c(S(=O)(=O)O)c3)c(S(=O)(=O)O)cc2c1`, the growth in the experiment on RPMI-8226 leukemia is 65.6%; with OVCAR-8 ovarian, 70.2%; in the experiment on OVCAR-5 ovarian, 92.2%; in the experiment with OVCAR-4 ovarian it was 106%; in the experiment with SK-OV-3 ovarian it was 88.6%; in the experiment on IGROV1 ovarian it was 73%. Besides, the growth is 85.9% in the experiment on OVCAR-3 ovarian; 103% with HS 578T breast; 76.1% with NCI/ADR-RES ovarian; 70.9% in the experiment on T-47D breast; 102% in the experiment on BT-549 breast; 95.5% in the experiment with MDA-MB-435 melanoma. Further, the growth was 92.6% with SW-620 colon; 80.1% in the experiment with MCF7 breast; 71.5% in the experiment on HCT-116 colon; 73.1% in the experiment with HCC-2998 colon; 90% in the experiment on KM12 colon.

As to `COc1ccc(-c2nc3sccn3c2-c2ccnc(S(C)(=O)=O)n2)cc1`, the growth with RPMI-8226 leukemia is 86.5%; in the experiment with OVCAR-8 ovarian it was 111%; in the experiment on OVCAR-5 ovarian, 96.7%; with OVCAR-4 ovarian it was 80.4%; with SK-OV-3 ovarian, 105%; with IGROV1 ovarian, 37.9%. Besides, the growth was 84.3% in the experiment on OVCAR-3 ovarian; 94.3% in the experiment on HS 578T breast; 104% in the experiment with NCI/ADR-RES ovarian; 36.4% in the experiment with T-47D breast; 122% in the experiment with BT-549 breast; 82.7% with MDA-MB-435 melanoma. In addition, the growth is 91.1% in the experiment on SW-620 colon; 46.2% in the experiment with MCF7 breast; 79.6% in the experiment with HCT-116 colon; -55% (active) in the experiment with HCC-2998 colon; 75% in the experiment with KM12 colon.

(Values after PubChem BioAssay (NCI).)
